Assay outcomes as filed in PubChem BioAssay.
EPAC1 agonist: Validation qHTS for agonist of cAMP-regulated guanine nucleotide exchange factor 3 (EPAC1); Rap guanine nucleotide exchange factor 3 (Homo sapiens), O95398; EPAC1 Rap1b BODIPY-GDP exchange, fluorescence; Potency, µM, hits mostly activators; 16,000 tested, 1% active; note: nearly all actives have a fitted effect of over 70% in size
Target sequence (O95398 whole entry, looked up): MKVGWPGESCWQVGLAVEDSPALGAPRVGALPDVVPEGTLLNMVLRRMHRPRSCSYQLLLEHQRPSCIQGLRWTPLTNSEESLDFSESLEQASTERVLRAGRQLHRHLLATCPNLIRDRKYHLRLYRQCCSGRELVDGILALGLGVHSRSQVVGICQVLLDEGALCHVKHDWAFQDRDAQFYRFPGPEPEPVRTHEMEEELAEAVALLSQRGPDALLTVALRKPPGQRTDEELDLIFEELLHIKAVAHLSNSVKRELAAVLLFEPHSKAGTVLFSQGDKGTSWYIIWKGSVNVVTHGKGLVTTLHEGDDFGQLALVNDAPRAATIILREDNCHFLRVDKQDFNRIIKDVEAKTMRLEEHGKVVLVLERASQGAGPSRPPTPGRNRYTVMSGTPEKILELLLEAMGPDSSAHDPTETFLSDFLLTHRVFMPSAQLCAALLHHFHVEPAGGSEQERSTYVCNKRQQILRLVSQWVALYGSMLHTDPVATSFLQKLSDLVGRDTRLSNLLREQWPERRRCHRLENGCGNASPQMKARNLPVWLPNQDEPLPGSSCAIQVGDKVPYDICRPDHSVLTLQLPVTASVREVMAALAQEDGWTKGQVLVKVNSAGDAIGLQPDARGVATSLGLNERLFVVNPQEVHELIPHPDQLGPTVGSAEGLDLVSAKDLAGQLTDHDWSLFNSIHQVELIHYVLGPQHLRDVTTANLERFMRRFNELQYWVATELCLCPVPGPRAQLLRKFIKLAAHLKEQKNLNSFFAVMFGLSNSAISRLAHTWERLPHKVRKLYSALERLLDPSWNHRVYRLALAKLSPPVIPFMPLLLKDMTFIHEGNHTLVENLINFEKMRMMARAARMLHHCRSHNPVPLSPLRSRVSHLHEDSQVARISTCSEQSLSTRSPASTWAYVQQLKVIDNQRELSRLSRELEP
EPAC2 ant val: Validation qHTS for antagonist of cAMP-regulated guanine nucleotide exchange factor 4 (EPAC2) | Rap guanine nucleotide exchange factor 4 (Homo sapiens), Q8WZA2 | EPAC2 Rap1B BODIPY-GDP exchange, fluorescence | Potency, µM (top dose mostly 112 µM), usual class: inhibitors | 16,000 tested, 1.7% active; note: nearly all actives have a fitted effect of over 40% in size
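Normalized against a 6.5 mM cAMP agonist control, compounds were tested on 100 nM EPAC2 exchanging Rap1B-bound BODIPY-GDP (250 nM) for 50 uM GDP. Fluorescence drop (ex 480, em 540 nm) was tracked at room temperature over 30 min at 5-min intervals.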
A number is an active result; – = inactive; ? = inconclusive; ! = not active in a repeat. This is a sample that favours compounds with a hit; in the whole collection about 3.1% have one here. Calls come from the whole dose curve; as a rule, active = well fitted curve in the direction sought with a large enough effect; inconclusive = small, poorly fitted or top-dose-only effect, or another doubt; inactive = no such curve, though single readings can be large; an effect the other way counts as inactive or inconclusive.

SMILES	EPAC1 agonist	EPAC2 ant val
CN=C(N)NC(=O)Nc1c(C)cccc1C	–	–
Cc1c(C(=O)NCC2(N3CCOCC3)CCCCCC2)cnn1-c1nccc(-c2ccccc2F)n1	–	?
OCC1O[C@H]([S-])[C@H](O)[C@@H](O)[C@@H]1O.[Au+] (stereo partly specified)	–	–
COc1ccccc1-c1cc(N(C)Cc2ccco2)ncn1	–	?
O=C(NC[C@@H]1CCCN2CCCC[C@H]12)c1cnn(-c2nccc(-c3ccco3)n2)c1C1CC1	–	–
O=c1c(-c2cccs2)nc2cnc(N3CCOCC3)nc2n1CCc1ccccc1	100µM	–
O=C1C=CC(=C(c2ccc(O)cc2)c2ccc(O)cc2)C=C1	100µM	?
CN(Cc1ccco1)c1ncncc1-c1ccccc1Cl	?	–
COc1cc(C)c(CN2C[C@H](Sc3nc4ccccc4[nH]3)C[C@H]2C(=O)N(C)C)cc1C	–	–
CC1=C(C(=O)OC(C)C)[C@@H](c2cccc3nonc23)C([N+](=O)[O-])=C(C)N1	–	–
COCCn1c(=O)c(-c2cn(C)c3ccccc23)nc2cnc(N3CCOCC3)nc21	–	–
C[C@H]1C[C@H]2[C@@H]3CCC4=CC(=O)C=C[C@]4(C)[C@@]3(F)[C@@H](O)C[C@]2(C)[C@@]1(O)C(=O)CCl	–	?
CN(Cc1ccco1)c1ncnc2ccc(-c3ccoc3)cc12	–	45µM
Cc1nc2cnc(Oc3ccccc3)nc2n(Cc2cccs2)c1=O	–	?
O=c1cnc2cnc(OCc3ccccc3)nc2n1CCc1ccccc1	?	22µM
CC(C)(C)C1(O)CCN2CC3c4ccccc4CCc4cccc(c43)C2C1 (stereo unspecified)	–	–
O=C1CCC[C@@H]2CC(N(Cc3cc4ccccc4s3)c3ccccc3)C[C@@H]3CCN1[C@H]23 (stereo partly specified)	100µM	–
Cc1ccc(C(=O)NCCc2nnc3n2CCN(C(=O)c2ccnc(Cl)c2)CC3)cc1	–	–
COC(=O)c1cc(CNC(=O)c2cccc(F)c2)cc(NC(=O)c2ccccc2OC)c1	–	–
CN(C)c1ncnc2ccc(-c3ccoc3)cc12	–	–
CC(=O)N1CCC2(CCCN(C(c3ccccc3)c3ccccc3)C2)CC1	–	32µM
Cc1ccccc1Cc1nc2cccnc2n1C1CCN(C(=O)CC2NC(=O)c3ccccc32)CC1 (stereo unspecified)	–	–
CN(C)c1ncc2nc(-c3cccs3)c(=O)n(C[C@H]3CCCO3)c2n1	112µM	–
CC(C)(CO)Cc1cc(C(C)(C)C)c(O)c(C(C)(C)C)c1	–	56µM!
C[C@]12CC[C@@H]3c4ccc(O)cc4CC[C@H]3[C@@H]1CC[C@@H]2OC(=O)CCC1CCCC1	?	–
SMILES	EPAC1 agonist	EPAC2 ant val
O=C1NC(=O)/C(=C/c2ccc3nccnc3c2)S1	–	–
CCC(=O)O[C@H]1CC[C@H]2[C@@H]3CCc4cc(O)ccc4[C@H]3CC[C@]12C	–	50µM
Cc1ncc2c(c1CNC(=O)/C=C/c1cccs1)CCN(C(=O)c1c(C)noc1C)C2	–	?
O=C1/C(=C\c2cccs2)CCC/C1=C\c1cccs1	–	–
COc1ccc2[nH]cc(CCNc3nc(-c4ccccc4OC)nc4ccccc34)c2c1	?	–
COc1ccc(/C=C/c2ccccn2)cc1	–	–
COc1cccc(-c2cncnc2NCc2ccc(OC)cc2OC)c1	–	45µM
CN(C)c1ncc2nc(-c3ccc(F)cc3)c(=O)n(Cc3cccs3)c2n1	–	–
O=C1O/C(=C/Br)CCC1c1cccc2ccccc12 (stereo unspecified)	–	4µM
Cc1onc(-c2ccc3c(c2)OCO3)c1-c1ccc2[nH]ccc2c1	100µM	?
CCCCCCCCCCCCCCCC[N+](C)(C)CC	–	56µM
CCCCCCCC[N+](C)(C)CCCCCCCC	–	–
Cc1cc(-c2ccc(N=Nc3ccc4c(S(=O)(=O)O)cc(S(=O)(=O)O)c(N)c4c3O)c(C)c2)ccc1N=Nc1ccc2c(S(=O)(=O)O)cc(S(=O)(=O)O)c(N)c2c1O	–	32µM!
O=C1NC(=O)/C(=C/c2ccc(-c3ccc(F)cc3O)o2)S1	–	7.9µM
CN1CCN(c2ncc3nc(CCc4ccccc4)c(=O)n(Cc4cccs4)c3n2)CC1	100µM	–
Cc1cc(C)cc(C(=O)NCCn2cc(C(=O)N3CCSCC3)nn2)c1	–	–
COc1ccc2c(c1)[C@@]1(C)CCC[C@](C)(CO)C1CC2 (stereo partly specified)	–	45µM
CCCCCCCN(c1ccccc1)C1C[C@H]2CCCC(=O)N3CC[C@@H](C1)[C@@H]23 (stereo partly specified)	–	?
O=c1c(-c2cccs2)nc2cnc(Oc3ccccc3)nc2n1Cc1cccs1	–	–
CC1=C(C(=O)O)N2C(=O)[C@@H](NC(=O)[C@H](N)C3=CCC=CC3)[C@H]2SC1	–	–
C[C@@]12CCC3c4ccc(O)cc4CCC3C1CCC2O (stereo partly specified)	–	–
CN(C)c1ncc2nc(CCc3ccccc3)c(=O)n(Cc3cccs3)c2n1	112µM	–
Nc1ccc(O)c(C(=O)O)c1	?	–
O=c1c(-c2cccs2)nc2cnc(N3CCOCC3)nc2n1Cc1ccc(F)cc1	–	–
COc1ccccc1CNc1ccnc(-c2cccc(C#N)c2)n1	–	?
SMILES	EPAC1 agonist	EPAC2 ant val
CN1CCCc2cc(/C=C/c3ccnc4ccccc34)ccc21	?	–
N#CCCn1c(=O)cnc2cnc(OCc3ccccc3)nc21	–	–
O=C(NCc1nnc2n1CCN(Cc1cc3c(cc1Cl)OCO3)CC2)c1cccc(F)c1	–	–
COCC(=O)N1CCC2(CCN(Cc3cc(C(F)(F)F)cc(C(F)(F)F)c3)CC2)CC1	–	–
CCCCCCCCCCCCCC[N+](C)(C)Cc1ccccc1	–	–
COc1ncc2nc(-c3ccccc3)c(=O)n(Cc3cccs3)c2n1	112µM	?
O=S(=O)(O)c1ccc2c(N=Nc3ccc(S(=O)(=O)O)c4ccccc34)c(O)c(S(=O)(=O)O)cc2c1	–	50µM
Nc1c(N=Nc2ccc(-c3ccc(N=Nc4cc(S(=O)(=O)O)c5ccccc5c4N)cc3)cc2)cc(S(=O)(=O)O)c2ccccc12	–	40µM
N[C@@H](C(=O)N[C@H]1C(=O)N2C(C(=O)O)=C(Cl)CC[C@H]12)c1ccccc1	–	–
